Test results taken from PubChem BioAssay (EPA / NIEHS).
Where “and” joins values, the source holds several entries; their conditions need not be identical. Equal entries are not always repeated. Records with an inconclusive call do not appear. Some compounds were tested as several samples or in several runs, with calls that do not always agree. Calls of active or inactive are those of the source. Rule for the calls, unless noted: active = hit-call score of the fitted dose curve at least 0.9, where 1 is the maximum; inactive = score below 0.9.

What was measured:
[1] = read-out: E-selectin (Homo sapiens) (UniProt P16581); test: BSK_SAg_Eselectin: BioMAP Diversity Plus: SAg Assay for Eselectin Biomarker Activity (AID 2283091); conditions: primary human HUVEC with PBMC; actives raise or lower the signal
Procedure, shortened: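 HUVEC co-cultured with PBMC, compound dosed then read at 24 h; E-selectin measured by ELISA. Activity fitted bidirectionally against DMSO as negative control and baseline.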

[2] = read-out: Monokine induced gamma interferon (MIG), CXCL9 (gene 4283); test: BSK_SAg_MIG: BioMAP Diversity Plus: SAg Assay for Monokine induced gamma interferon (MIG) Biomarker Activity (AID 2283092); conditions: primary human HUVEC with PBMC; actives raise or lower the signal
Procedure, shortened: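 HUVEC plus human PBMC co-culture, chemicals dosed and MIG (CXCL9) quantified by ELISA at 24 h. Bidirectional curve fitting against DMSO as negative control and baseline, so both gain and loss of signal count as activity.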

[3] = BSK_SAg_PBMCCytotoxicity: PBMC Cytotoxicity Assessment in the BioMAP Diversity Plus: SAg Assay (AID 2283093); conditions: primary human HUVEC with PBMC;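 note: PBMC viability measured as Alamar Blue reduction fluorescence at 546/580 nm; fitted both ways against DMSO so a hit may be loss or gain of signal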;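 for AC50: PBMC superantigen activated with SEB plus TSST-1 one hour after compound addition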
Procedure, shortened: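 HUVEC/PBMC co-culture; PBMC exposed to chemical 1 h before SEB and TSST-1 activation (20 ng/mL each), incubated 90 h, then Alamar Blue 6 h, fluorescence 546/580 nm. Bidirectional fit versus DMSO baseline.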

[4] = read-out: Interleukin-8 (IL8), CXCL8 (gene 3576); test: BSK_SAg_IL8: BioMAP Diversity Plus: SAg Assay for Interleukin-8 (IL8) Biomarker Activity (AID 2283094); conditions: primary human HUVEC with PBMC; actives raise or lower the signal
Procedure, shortened: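 ELISA read-out of IL-8 in a primary human vascular co-culture (umbilical vein endothelium plus PBMC), taken 24 h after compound addition. Values derive from bidirectional fits against DMSO negative controls.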

[5] = BSK_SAg_Proliferation: Cell Proliferation Assessment in the BioMAP Diversity Plus: SAg Assay (AID 2283095); conditions: primary human HUVEC with PBMC;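 note: relative cell number as total protein by SRB absorbance in sub-confluent culture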
Procedure, shortened: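 Cells (endothelium plus PBMC, human primary) were dosed with chemical, cultured 96 h, fixed in 10% TCA and stained with 0.1% SRB. Absorbance at 560 nm gave relative protein, fitted bidirectionally relative to DMSO.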

[6] = BSK_SAg_SRB: Viability Assessment in the BioMAP Diversity Plus: SAg Assay (AID 2283096); conditions: primary human HUVEC with PBMC;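 note: cells read one day after compound addition; hits may be either gain or loss of signal compared with DMSO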
Procedure, shortened: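 Human umbilical vein endothelial cells co-cultured with PBMC, read 24 h after compound dosing. Total protein measured by sulforhodamine B staining (0.1% SRB after 10% TCA fixation, absorbance 560 nm); bidirectional fit versus DMSO baseline.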

[7] = molecular target: human CYP2A6, CYP2A6 (gene 1548) (UniProt P11509); test: NVS_ADME_hCYP2A6: NovaScreen (NVS) CYP450-related Enzyme Activity (ADME) Assay for human CYP2A6 (AID 2283099; active = hit-call score of the fitted dose curve at least 0.9, where 1 is the maximum)
human CYP2A6, CYP2A6 (gene 1548), sequence (P11509 whole entry, looked up): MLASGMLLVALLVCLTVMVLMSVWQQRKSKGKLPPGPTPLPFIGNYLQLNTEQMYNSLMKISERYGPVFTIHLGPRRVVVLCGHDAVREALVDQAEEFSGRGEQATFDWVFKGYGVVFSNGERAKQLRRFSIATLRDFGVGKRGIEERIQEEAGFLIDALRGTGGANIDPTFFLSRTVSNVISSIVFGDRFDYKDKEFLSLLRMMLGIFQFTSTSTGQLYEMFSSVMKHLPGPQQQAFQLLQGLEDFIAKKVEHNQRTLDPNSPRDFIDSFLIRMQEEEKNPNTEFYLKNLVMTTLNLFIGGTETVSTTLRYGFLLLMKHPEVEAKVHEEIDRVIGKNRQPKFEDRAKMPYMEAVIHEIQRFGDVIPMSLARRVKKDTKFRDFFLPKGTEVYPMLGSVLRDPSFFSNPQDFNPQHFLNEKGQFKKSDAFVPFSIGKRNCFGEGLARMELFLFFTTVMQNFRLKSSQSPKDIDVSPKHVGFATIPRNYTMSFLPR
Procedure, shortened: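 Cell-free fluorescence readout of recombinant human CYP2A6 expressed in insect cells, read 0.5 h after dosing; loss of signal versus acetonitrile negative control. Primary screen in duplicate at 10 uM; actives re-run in concentration-response up to 20 uM.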

[8] = molecular target: human CYP2B6, CYP2B6 (gene 1555) (UniProt P20813); test: NVS_ADME_hCYP2B6: NovaScreen (NVS) CYP450-related Enzyme Activity (ADME) Assay for human CYP2B6 (AID 2283101; active = hit-call score of the fitted dose curve at least 0.9, where 1 is the maximum)
human CYP2B6, CYP2B6 (gene 1555), sequence (P20813 whole entry, looked up): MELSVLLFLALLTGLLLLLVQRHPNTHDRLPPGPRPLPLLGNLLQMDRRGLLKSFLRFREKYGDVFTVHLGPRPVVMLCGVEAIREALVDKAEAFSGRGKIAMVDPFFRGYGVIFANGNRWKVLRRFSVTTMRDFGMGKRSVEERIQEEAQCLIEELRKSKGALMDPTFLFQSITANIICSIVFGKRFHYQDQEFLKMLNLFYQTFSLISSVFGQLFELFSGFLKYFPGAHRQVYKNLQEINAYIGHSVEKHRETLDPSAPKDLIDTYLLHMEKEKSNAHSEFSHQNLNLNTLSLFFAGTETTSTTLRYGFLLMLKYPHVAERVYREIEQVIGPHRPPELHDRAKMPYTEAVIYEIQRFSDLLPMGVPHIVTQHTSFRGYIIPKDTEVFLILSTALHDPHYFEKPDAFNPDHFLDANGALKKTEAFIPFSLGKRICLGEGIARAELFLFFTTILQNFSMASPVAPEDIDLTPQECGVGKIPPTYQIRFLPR
Procedure, shortened: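 Recombinant human CYP2B6 with fluorogenic substrate, read by fluorescence intensity 1 h after dosing. Primary screen in duplicate at 10 uM, actives followed in concentration series; signal loss relative to acetonitrile control.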

[9] = molecular target: human CYP2C9, CYP2C9 (gene 1559) (UniProt P11712); test: NVS_ADME_hCYP2C9: NovaScreen (NVS) CYP450-related Enzyme Activity (ADME) Assay for human CYP2C9 (AID 2283108; active = hit-call score of the fitted dose curve at least 0.9, where 1 is the maximum)
human CYP2C9, CYP2C9 (gene 1559), sequence (P11712 whole entry, looked up): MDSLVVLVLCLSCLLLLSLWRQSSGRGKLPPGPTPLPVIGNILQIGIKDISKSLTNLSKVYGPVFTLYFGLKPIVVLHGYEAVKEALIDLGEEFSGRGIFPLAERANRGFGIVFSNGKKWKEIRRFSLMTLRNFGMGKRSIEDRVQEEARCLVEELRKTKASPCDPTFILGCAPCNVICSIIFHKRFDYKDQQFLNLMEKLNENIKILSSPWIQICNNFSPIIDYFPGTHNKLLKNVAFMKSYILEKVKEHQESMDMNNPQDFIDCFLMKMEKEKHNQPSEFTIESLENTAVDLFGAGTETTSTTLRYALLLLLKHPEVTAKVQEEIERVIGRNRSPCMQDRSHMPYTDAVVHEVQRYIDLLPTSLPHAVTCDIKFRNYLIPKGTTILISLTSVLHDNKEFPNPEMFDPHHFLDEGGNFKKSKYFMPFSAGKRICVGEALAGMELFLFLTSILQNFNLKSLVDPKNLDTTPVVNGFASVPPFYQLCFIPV
Procedure, shortened: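 Recombinant human CYP2C9 expressed in SF9 cells, fluorogenic substrate, fluorescence read 0.75 h after dosing. Chemicals first run in duplicate at 10 uM, with actives followed in concentration series; loss of signal versus acetonitrile baseline.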

[10] = molecular target: Cytochrome P450 2C19 (Homo sapiens) (UniProt P33261); test: NVS_ADME_hCYP2C19: NovaScreen (NVS) CYP450-related Enzyme Activity (ADME) Assay for human CYP2C19 (AID 2283113; active = hit-call score of the fitted dose curve at least 0.9, where 1 is the maximum;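 note: potency for inhibition seen as loss of fluorescent signal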)
Procedure, shortened: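 Cell-free assay of recombinant human CYP2C19 expressed in insect cells, with a fluorogenic substrate; fluorescence intensity read 1 hour after dosing. Loss of signal relative to acetonitrile negative control indicates inhibition. Primary screen at 10 uM in duplicate, then concentration series.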

[11] = molecular target: Cytochrome P450 3A4 (Homo sapiens) (UniProt P08684); test: NVS_ADME_hCYP3A4: NovaScreen (NVS) CYP450-related Enzyme Activity (ADME) Assay for human CYP3A4 (AID 2283110; active = hit-call score of the fitted dose curve at least 0.9, where 1 is the maximum)
Cytochrome P450 3A4 (Homo sapiens), sequence (P08684 whole entry, looked up): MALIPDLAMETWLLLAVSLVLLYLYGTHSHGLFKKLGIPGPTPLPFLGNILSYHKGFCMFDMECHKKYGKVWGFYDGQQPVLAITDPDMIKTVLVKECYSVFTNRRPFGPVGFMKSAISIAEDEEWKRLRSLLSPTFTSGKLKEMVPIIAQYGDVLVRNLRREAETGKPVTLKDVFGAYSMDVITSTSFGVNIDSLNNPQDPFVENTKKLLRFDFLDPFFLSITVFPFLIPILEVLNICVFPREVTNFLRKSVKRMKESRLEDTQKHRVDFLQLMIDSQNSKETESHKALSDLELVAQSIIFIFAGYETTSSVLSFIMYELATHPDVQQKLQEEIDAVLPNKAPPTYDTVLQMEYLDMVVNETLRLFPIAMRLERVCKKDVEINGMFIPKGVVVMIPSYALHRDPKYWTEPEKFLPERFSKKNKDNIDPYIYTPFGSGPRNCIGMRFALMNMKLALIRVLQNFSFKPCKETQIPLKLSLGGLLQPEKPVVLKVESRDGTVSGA
Procedure, shortened: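 Cell-free recombinant enzyme expressed in insect cells; fluorescent substrate turnover read after 0.33 h, acetonitrile as negative control. Primary screen in duplicate at 10 uM, actives then tested in concentration series.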

[12] = molecular target: human CYP2D6, CYP2D6 (gene 1565) (UniProt P10635); test: NVS_ADME_hCYP2D6: NovaScreen (NVS) CYP450-related Enzyme Activity (ADME) Assay for human CYP2D6 (AID 2283107; active = hit-call score of the fitted dose curve at least 0.9, where 1 is the maximum)
human CYP2D6, CYP2D6 (gene 1565), sequence (P10635 whole entry, looked up): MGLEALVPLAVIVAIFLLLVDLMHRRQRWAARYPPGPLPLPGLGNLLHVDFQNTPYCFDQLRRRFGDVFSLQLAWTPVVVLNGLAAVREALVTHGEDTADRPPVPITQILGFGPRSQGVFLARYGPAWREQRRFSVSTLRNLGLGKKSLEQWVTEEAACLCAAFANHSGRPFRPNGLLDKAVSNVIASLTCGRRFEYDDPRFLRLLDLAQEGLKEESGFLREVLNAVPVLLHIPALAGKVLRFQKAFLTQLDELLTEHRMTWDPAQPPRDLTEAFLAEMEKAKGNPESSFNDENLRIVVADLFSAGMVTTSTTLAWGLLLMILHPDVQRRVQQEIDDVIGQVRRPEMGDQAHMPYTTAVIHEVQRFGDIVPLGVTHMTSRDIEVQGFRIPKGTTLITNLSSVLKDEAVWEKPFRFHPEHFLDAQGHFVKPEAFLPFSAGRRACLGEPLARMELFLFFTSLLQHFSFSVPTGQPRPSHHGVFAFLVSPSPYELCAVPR
Procedure, shortened: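 Cell-free assay using recombinant enzyme expressed in insect cells, with fluorescence-intensity readout of enzyme activity 1 hour after chemical dosing. Loss of signal versus acetonitrile negative control indicates inhibition. Primary screen ran in duplicate at 10 uM; actives were retested in concentration series.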

Measured: AC50

E-selectin (Homo sapiens), sequence (P16581 whole entry, looked up): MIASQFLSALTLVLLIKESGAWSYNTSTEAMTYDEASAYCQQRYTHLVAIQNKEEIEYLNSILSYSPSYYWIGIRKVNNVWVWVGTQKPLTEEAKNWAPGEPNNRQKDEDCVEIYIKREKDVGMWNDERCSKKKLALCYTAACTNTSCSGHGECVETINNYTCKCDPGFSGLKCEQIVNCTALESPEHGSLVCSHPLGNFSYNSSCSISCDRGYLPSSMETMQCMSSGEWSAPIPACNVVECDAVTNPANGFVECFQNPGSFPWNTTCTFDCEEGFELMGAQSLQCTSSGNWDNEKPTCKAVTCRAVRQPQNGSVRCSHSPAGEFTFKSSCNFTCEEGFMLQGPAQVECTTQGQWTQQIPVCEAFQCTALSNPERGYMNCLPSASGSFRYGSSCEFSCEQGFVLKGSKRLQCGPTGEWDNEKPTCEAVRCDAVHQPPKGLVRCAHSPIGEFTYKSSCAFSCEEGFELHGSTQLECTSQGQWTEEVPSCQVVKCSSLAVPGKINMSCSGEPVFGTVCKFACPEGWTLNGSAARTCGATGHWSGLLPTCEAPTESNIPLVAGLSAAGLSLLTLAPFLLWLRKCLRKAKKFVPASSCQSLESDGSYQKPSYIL

CCC(=O)O[C@H]1CC[C@H]2[C@@H]3CCC4=CC(=O)CC[C@]4(C)[C@H]3CC[C@]12C
active: [1] 34.2 µM | [2] 35.7 µM | [3] 37.9 µM | [4] 29.8 µM | [5] 33.3 µM | [6] 29.4 µM

O=S(=O)(O)C(F)(F)C(F)(F)C(F)(F)C(F)(F)F
inactive: [1] | [2] | [3] | [4] | [5] | [6]

c1cc2ccc3cccc4ccc(c1)c2c34
inactive: [1] | [2] | [3] | [4] | [5] | [6]

Nn1cnnc1
inactive: [1] | [2] | [3] | [4] | [5] | [6]

Oc1ccc(Cl)cc1Cl
inactive: [1] | [2] | [3] | [4] | [5] | [6]

Oc1c(Cl)c(Cl)c(Cl)c(Cl)c1Cl
active: [1] 27.3 µM | [2] 34.8 µM | [3] 8 µM | [5] 15.8 µM and 26.9 µM | [6] 14.6 µM and 21.8 µM
inactive: [1] | [2] | [3] | [4] | [7] | [8]

COc1ccc(O)c(C(C)(C)C)c1
active: [3] 20 µM | [9] 10 µM | [10] 12.1 µM
inactive: [1] | [2] | [3] | [4] | [5] | [6] | [7] | [8]

Cc1cc(O)ccc1Cl
inactive: [1] | [2] | [3] | [4] | [5] | [6]

CN(C)c1nc(=O)n(C2CCCCC2)c(=O)n1C
inactive: [1] | [2] | [3] | [4] | [5] | [6]

Cc1ccccc1O
inactive: [1] | [2] | [3] | [4] | [5] | [6]

O=NN(c1ccccc1)c1ccccc1
inactive: [1] | [2] | [3] | [4] | [5] | [6]

C=CC(=O)NCNC(=O)C=C
inactive: [1] | [2] | [3] | [4] | [5] | [6]

c1ccc(-c2ccccc2)cc1
inactive: [1] | [2] | [3] | [4] | [5] | [6]

CCCCCCCCCc1ccc(O)cc1
active: [1] 20 µM | [2] 33.7 µM | [3] 16.2 µM | [4] 20.2 µM | [5] 14.3 µM | [6] 23.8 µM

O=C(O)C(F)(F)C(F)(F)C(F)(F)C(F)(F)C(F)(F)C(F)(F)C(F)(F)C(F)(F)F
inactive: [1] | [2] | [3] | [4] | [5] | [6]
active: [4] 44.1 µM and 55.1 µM | [5] 55.2 µM | [6] 51 µM and 55 µM | [9] 0.643 µM

CCOP(=S)(OCC)SCSC(C)(C)C
inactive: [2] | [4] | [6]
active: [1] 39 µM | [3] 31.1 µM | [5] 28.8 µM

CCCCCCOC(=O)c1ccccc1C(=O)OCCCCCC
inactive: [2] | [6]
active: [1] 32.6 µM | [3] 35 µM | [4] 29 µM | [5] 28.6 µM

Clc1ccc(Cl)cc1
inactive: [1] | [2] | [3] | [4] | [5] | [6]

Clc1ccc(C(Cl)(Cl)Cl)cc1
inactive: [1] | [2] | [3] | [4] | [5] | [6]

C=CC(N)=O
inactive: [1] | [2] | [3] | [4] | [5] | [6]

CCCCCCCCOC(=O)c1ccccc1C(=O)OCCCCCCCC
active: [3] 5.6 µM
inactive: [1] | [2] | [4] | [5] | [6]

CCOCCOC(C)=O
inactive: [1] | [2] | [3] | [4] | [5] | [6]

Sc1ccccc1
inactive: [1] | [2] | [3] | [4] | [5] | [6]

COS(=O)(=O)OC
inactive: [1] | [2] | [3] | [4] | [5] | [6]

CC1=C2C[C@H]3[C@@H](CC=C4C[C@@H](O)CC[C@@]43C)[C@@H]2CC[C@]12O[C@@H]1C[C@H](C)CN[C@H]1[C@H]2C
inactive: [1] | [2] | [3] | [4] | [5] | [6]

Cc1ccccc1[N+](=O)[O-]
inactive: [1] | [2] | [3] | [4] | [5] | [6]

N#Cc1ccc(N(CC(N)=O)CC(F)(F)F)cc1C(F)(F)F
inactive: [1] | [2] | [3] | [4] | [5]

C1CC2OC2CC1C1CO1 (centres undefined)
inactive: [1] | [2] | [3] | [4] | [5] | [6]

O=C(NC(=O)c1cc(F)c(F)cc1Cl)Nc1cc(F)ccc1N1CCC(C(=O)O)CC1
inactive: [1] | [2] | [3] | [4] | [5] | [6]

Cc1ccccc1CO[C@@H]1C[C@@]2(C(C)C)CC[C@]1(C)O2
inactive: [1] | [2] | [3] | [4] | [5] | [6]

O=C(NC(=O)c1c(F)cccc1F)Nc1cc(Cl)c(OC(F)(F)C(F)F)c(Cl)c1
inactive: [1] | [2] | [3] | [4] | [5] | [6]

O=C(O)C(F)(F)C(F)(F)C(F)(F)C(F)(F)C(F)(F)F
inactive: [1] | [2] | [3] | [4] | [5] | [6]

CCC(C)(c1ccc(O)cc1)c1ccc(O)cc1
inactive: [2] | [6] | [11]
active: [1] 16.8 µM | [3] 29.8 µM | [4] 16 µM | [5] 28.5 µM | [8] 4.81 µM | [9] 6.47 µM | [10] 4.4 µM

CC(C)(c1ccccc1)c1ccc(O)cc1
active: [1] 33.5 µM | [2] 38.7 µM | [3] 31.5 µM | [4] 30.9 µM | [5] 34.2 µM | [6] 30.4 µM | [8] 7.47 µM | [9] 10 µM
inactive: [12] | [11]

ClC1=C(Cl)[C@]2(Cl)[C@@H]3[C@H]4C[C@H]([C@@H]5O[C@H]45)[C@@H]3[C@@]1(Cl)C2(Cl)Cl
active: [1] 5.87 µM | [3] 5.53 µM | [5] 7.7 µM | [6] 8.56 µM | [8] 4.45 µM
inactive: [2] | [4]

CC(c1ccc(O)cc1)(c1ccc(O)cc1)c1ccc(O)cc1
active: [1] 13.9 µM | [2] 33.8 µM | [4] 20 µM | [5] 21.6 µM | [6] 15.7 µM | [10] 1.73 µM
inactive: [3]
